Only some compounds are listed: those with a hit (about 4.6% of all), similar ones and a draw of the others.
tim10-1 inh = inhibits growth of tim10-1 mutant yeast. S. cerevisiae tim10-1 ts strain growth, BacTiter-Glo, 24 h. inhibition, % at 20 µM. actives 2.2% (n = 330,000). AID 463190;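 active = inhibition of at least 40%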;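 note: mutant grown at 25 °C; 0% = DMSO wells with yeast and 100% = wells holding no yeast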
TIM10 inh = TIM10 yeast growth inhibition. S. cerevisiae TIM10 strain growth, BacTiter-Glo luminescence, 24 h. AID 463195. actives 1.4% (n = 330,000). inhibition, % at 10 µM;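 active = inhibition of 40% or more at the single tested concentration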;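 note: wild-type TIM10 isogenic control strain grown at permissive 25 °C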
PfHsp90 set2 = inhibits growth of yeast expressing Plasmodium falciparum Hsp90 | S. cerevisiae expressing PfHsp90, BacTiter-Glo ATP, 48 h; yeast lacking PDR1 and PDR3 efflux regulators | inhibition, % at 9.4 µM | actives 0.32% (n = 310,000);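 active = every replicate shows inhibition above about 80%, whatever the replicate mean, limit read from the data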;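 note: 0% = DMSO neutral controls and 100% = 20 µM radicicol positive controls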
SKKanGAS inh = inhibitors of SKKanGAS S. pyogenes growth in kanamycin (SK-promoter or general growth effect); AID 1662; BacTiter-Glo, 6 h; actives 1.3% (n = 300,000); inhibition, % at 7.5 µM;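 active = mean replicate score, as percent of positive control median, at least 50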;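 note: strain carries kanamycin resistance gene driven by streptokinase promoter and grows in 40 µg/ml kanamycin; loss of luminescence reflects streptokinase promoter inhibition or plain growth inhibition; 0% = median of DMSO wells and 100% = positive control at its reference dose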
tim23-1 inh = inhibits growth of tim23-1 mutant yeast; inhibition, % at 20 µM; S. cerevisiae tim23-1 growth, BacTiter-Glo luminescence, 24 h; actives 1.3% (n = 330,000); AID 463212;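 active = growth inhibition of the mutant yeast at or above 50%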;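 note: temperature-sensitive mutant grown at 25 °C; plate controls were DMSO-treated mutant yeast for no effect and medium wells lacking yeast for full effect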
NALP3 yeast inh = inhibitors of NALP3 inflammasome in yeast | Yeast reconstituted NLRP3/ASC/caspase-1, beta-gal luminescence, 24 h | actives 0.39% (n = 330,000) | inhibition, % at 10 µM;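 active = inhibition of 50% or more; inactive = inhibition below 50%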;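 note: plate controls were induced DMSO wells for no effect and uninduced yeast grown without galactose for full effect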
tim10-1 conf = tim10-1 yeast growth inhibition, confirmed; AID 463213; S. cerevisiae tim10-1 ts strain growth, BacTiter-Glo, 24 h; inhibition, % at 20 µM; actives 56% (n = 7,400); shares compounds with tim10-1 inh;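 active = inhibition of yeast growth at or above a set limit in either of two repeat tests at 20 µM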;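 note: tim10-1 mutant grown at permissive 25 °C to find synthetic lethal compounds; 0% = DMSO yeast wells and 100% = medium wells without yeast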
Starred values were filed as active, the others as inactive; · = not tested or not shown.

SMILES	tim10-1 inh	TIM10 inh	PfHsp90 set2	SKKanGAS inh	tim23-1 inh	NALP3 yeast inh	tim10-1 conf
Cc1noc(C)c1CNCc1ccccc1	42.1*	6.0	-0.6	-1.3	20.7	7.0	6.8
S=c1[nH]nc(Cc2ccccc2)n1-c1ccccc1	23.0	12.7	·	-4.1	0.7	22.3	·
Cc1ccc(NC(=S)Nc2cccc3ccccc23)cc1F	48.6*	27.3	-16.3	-0.1	35.6	26.8	25.9
CC1CC2=C(NC(=S)NC2c2ccc(F)cc2)/C(=C/c2ccc(F)cc2)C1 (centres undefined)	45.6*	28.6	1.8	29.5	36.6	7.9	28.5
CCSc1ccccc1C(=O)N1CCCC1	-0.1	11.2	·	-10.9	1.4	6.1	·
O=C(c1cc2ccccc2o1)N1CCN(S(=O)(=O)c2ccc(F)c(F)c2F)CC1	7.9	9.3	-7.8	·	15.0	13.9	·
Cc1nc2c(-c3ccccc3)cnn2c(N)c1-c1ccccc1	43.3*	29.6	-77.2	3.7	39.0	10.0	39.5*
Cc1ccc2c(c1)N(CC(=O)NCC1CCCO1)C(=O)C(C(C)C)O2 (centres undefined)	-15.6	9.5	16.1	1.1	0.4	3.5	·
Cc1ccc(/C=N/n2c(C)nc3ccccc3c2=O)o1	-1.2	-1.5	26.5	9.0	8.6	7.1	·
CC1CCCC(N2C(=O)NC(NC(=O)c3ccco3)(C(F)(F)F)C2=O)C1C (centres undefined)	46.6*	7.3	-7.4	0.5	20.6	-3.3	25.7
CN(Cc1ccccc1)C(=O)CSc1nc2c(c(C(F)(F)F)n1)CCc1ccccc1-2	43.5*	4.3	-135.7	29.4	22.0	12.0	21.2
COc1ccc(/C=C/C(=O)NCc2cn(C)nc2C)cc1COc1ccc(Br)cc1	40.4*	18.7	-9.9	3.2	23.3	-4.8	11.4
Fc1ccc(Oc2nc(-c3ccccc3)nnc2C(F)(F)F)cc1	50.2*	37.9	·	12.4	46.7	-15.6	22.5
Cc1ccc(-n2c(CNc3ccc(C)c(Cl)c3)n[nH]c2=S)cc1	41.0*	37.8	-5.7	-6.6	41.6	27.1	8.9
N#CC1(Nc2cccc(Br)c2)C(=O)Nc2ccccc21 (centres undefined)	41.9*	38.7	11.8	4.8	37.2	14.5	38.0*
O=C(Nc1ccc(Br)cc1Br)c1cccc2c1C(=O)N(C1CCCCC1)C2	41.8*	2.1	-13.7	-3.6	33.1	8.8	9.1
CN1CCN(C(=O)CSc2nnc(COc3ccc(Cl)cc3)o2)CC1	7.7	-6.1	13.7	-1.2	13.3	24.7	·
O=C(NCc1cccnc1)c1ccc(-c2cc(Cl)ccc2Cl)o1	40.2*	15.0	-13.6	-13.1	32.6	16.6	29.9
Cc1cccc(C)c1NC(=O)NC1(C(=O)N2CCCCC2)CCCCC1	-5.5	-2.1	14.5	-4.8	-7.8	8.8	·
CNC(=O)c1c(NC(=O)c2ccco2)sc2c1CCC2	41.2*	18.5	-0.4	-0.9	44.9	26.7	16.6
Cc1c(OC(C)C(=O)NCC2CCC(C(=O)O)CC2)ccc2c(-c3ccccc3)cc(=O)oc12 (centres undefined)	-10.4	2.0	29.1	23.1	3.1	1.1	·
CCN(c1ccccc1)S(=O)(=O)c1cccc(C(=O)NCC2(N(C)C)CCCCC2)c1	7.0	-3.3	-3.5	·	8.8	18.9	·
CCN(CC)c1ncn(Cc2c(Cl)cccc2Cl)c2ncnc1-2	41.8*	9.3	-21.0	22.6	39.1	11.2	35.6*
CCN(C(=O)Cc1c(C(=O)O)n(C)c2ccccc12)c1cccc(C)c1	18.7	18.7	-22.3	1.6	30.7	8.6	·
Cc1cccc(NC(=O)CN(CC2CCCO2)C(=O)c2cc3ccccc3o2)c1C (centres undefined)	15.5	5.9	·	·	28.8	21.8	·
SMILES	tim10-1 inh	TIM10 inh	PfHsp90 set2	SKKanGAS inh	tim23-1 inh	NALP3 yeast inh	tim10-1 conf
Cc1ccc(OCCNc2cc(N3CCN(CCO)CC3)ccc2[N+](=O)[O-])cc1C	43.2*	17.3	24.6	2.7	35.2	16.5	22.7
Cc1cc(C)c(-c2c(O)c3cccc4c3n(c2=O)CCC4)c(C)c1	47.1*	14.8	-11.0	-0.8	47.3	20.7	26.0
CN(C)S(=O)(=O)c1ccc(NC(=O)CNc2cc(S(=O)(=O)N3CCCC3)ccc2OCC(F)(F)F)cc1	9.8	-11.2	12.1	-1.9	3.0	-2.1	·
Cc1cc(C)nc(-n2nc(C)cc2Nc2ccccc2)n1	40.7*	22.3	-13.2	79.0*	47.6	42.6	18.9
Cc1cc(=O)oc2cc(OC(=O)CCCCCN3C(=O)c4ccccc4C3=O)ccc12	48.7*	25.6	21.7	-1.9	39.9	-1.7	42.9*
Cc1ccc(S(=O)(=O)NC(=O)Nc2cc(C)ccc2F)cc1	9.0	-3.7	-11.9	-2.3	-1.4	-2.1	·
O=C(O)C(Cc1ccccc1)N1C(=O)c2c(Cl)c(Cl)c(Cl)c(Cl)c2C1=O (centres undefined)	3.3	6.0	-10.1	-11.0	17.2	5.3	·
O=C(c1ccco1)N1CCN(c2ncnc3scc(-c4ccc(F)cc4)c23)CC1	49.3*	31.9	1.2	-3.7	18.6	-1.5	36.5*
COc1ccc(C(=S)N2CCN(S(=O)(=O)c3ccccc3)CC2)cc1	46.2*	14.6	-11.4	-5.3	42.3	4.0	24.9
Cc1cc(OC(=O)c2cccc(Br)c2)c([N+](=O)[O-])c(=O)[nH]1	45.8*	7.3	-3.5	-7.4	4.2	3.2	-8.3
O=C(Oc1ccc(-c2cnc3ccccc3n2)cc1)c1cccc([N+](=O)[O-])c1	-2.6	-17.4	11.5	8.0	-40.6	4.9	·
C[C@@H]1O[C@@H](OCCC(=O)O)[C@H](O)C[C@H]1O	-14.9	-3.5	·	·	5.9	8.5	·
CCCCn1c(N)c(N(CCOC)C(=O)c2cnc(C)cn2)c(=O)[nH]c1=O	5.5	-6.4	·	-0.9	21.6	26.0	·
OC(CNCC1CCCO1)Cn1c2ccc(Cl)cc2c2cc(Cl)ccc21 (centres undefined)	43.1*	-23.9	-13.7	12.9	-32.3	37.3	21.6
COc1cc(/C=N/NC(=O)c2ccncc2)ccc1OC(=O)c1ccccc1Cl	27.2	21.6	-4.6	-5.1	-7.0	3.9	·
CCc1ccc(/C=N/NC(=O)c2nnn(-c3nonc3N)c2CN2CCOCC2)cc1	-44.9	-5.0	-39.6	0.1	-71.7	1.2	·
COc1cc(/C=N/Nc2ccc(Cl)c(C(=O)O)c2)ccc1OC(=O)c1ccccc1F	11.4	22.3	10.8	21.3	36.9	-4.8	·
O=C(NCc1cccnc1)Nc1cccc(Cl)c1Cl	-4.3	-0.4	14.6	5.2	20.7	16.7	·
CCCOc1ccccc1/C=C1\SC(N2CCCCC2)=NC1=O	42.0*	16.6	10.8	-2.3	43.1	34.6	33.3*

Source: PubChem (several laboratories)
